Sequences and labels used below:
B1: GCUACCU (DNA:RNA)
RNA: GGGAGACCGGAAUUCAGAUUGUCCGCUACCUUUAAAUCCCGUCGUAGCCACCA
DNA 1: CAATCTGAATTCCGGTCTCCC
DNA 2: TGGTGGCTACGACGGGATT
B2: CCGCCGU (DNA:RNA)
RNA: B1 RNA with G25C, U27G, A28C, C30G
DNA 1: CAATCTGAATTCCGGTCTCCC
DNA 2: TGGTGGCTACGACGGGATT
B3: AUGCGAA (DNA:RNA)
RNA: GGGAGACCGGAAUUCAGAUUGUCCAUGCGAAUUAAAUCCCGUCGUAGCCACCA
DNA 1: CAATCTGAATTCCGGTCTCCC
DNA 2: TGGTGGCTACGACGGGATT
B4: CUGUCGA (DNA:RNA)
RNA: B3 RNA with A25C, C28U, G29C, A30G
DNA 1: CAATCTGAATTCCGGTCTCCC
DNA 2: TGGTGGCTACGACGGGATT
B5: AAGGGCC (DNA:RNA)
RNA: B3 RNA with U26A, C28G, A30C, A31C
DNA 1: CAATCTGAATTCCGGTCTCCC
DNA 2: TGGTGGCTACGACGGGATT
B6: CUCUACC (DNA:RNA)
RNA: B3 RNA with A25C, G27C, C28U, G29A, A30C, A31C
DNA 1: CAATCTGAATTCCGGTCTCCC
DNA 2: TGGTGGCTACGACGGGATT
B7: UAGCGCA (DNA:RNA)
RNA: B3 RNA with A25U, U26A, A30C
DNA 1: CAATCTGAATTCCGGTCTCCC
DNA 2: TGGTGGCTACGACGGGATT
B8: UCGUAUG (DNA:RNA)
RNA: B3 RNA with A25U, U26C, C28U, G29A, A30U, A31G
DNA 1: CAATCTGAATTCCGGTCTCCC
DNA 2: TGGTGGCTACGACGGGATT
B9: GGUAUGA (DNA:RNA)
RNA: B1 RNA with C26G, C29U, C30G, U31A
DNA 1: CAATCTGAATTCCGGTCTCCC
DNA 2: TGGTGGCTACGACGGGATT
B10: CGUAUGA (DNA:RNA)
RNA: B1 RNA with G25C, C26G, C29U, C30G, U31A
DNA 1: CAATCTGAATTCCGGTCTCCC
DNA 2: TGGTGGCTACGACGGGATT
B11: GUUAUGA (DNA:RNA)
RNA: B1 RNA with C26U, C29U, C30G, U31A
DNA 1: CAATCTGAATTCCGGTCTCCC
DNA 2: TGGTGGCTACGACGGGATT
B12: GUCCUCG (DNA:RNA)
RNA: B3 RNA with A25G, G27C, G29U, A30C, A31G
DNA 1: CAATCTGAATTCCGGTCTCCC
DNA 2: TGGTGGCTACGACGGGATT
B13: UCGUCCG (DNA:RNA)
RNA: B1 RNA with G25U, U27G, A28U, U31G
DNA 1: CAATCTGAATTCCGGTCTCCC
DNA 2: TGGTGGCTACGACGGGATT
B14: UAGUCAA (DNA:RNA)
RNA: B3 RNA with A25U, U26A, C28U, G29C
DNA 1: CAATCTGAATTCCGGTCTCCC
DNA 2: TGGTGGCTACGACGGGATT
B15: GUUGUUC (DNA:RNA)
RNA: B1 RNA with C26U, A28G, C29U, C30U, U31C
DNA 1: CAATCTGAATTCCGGTCTCCC
DNA 2: TGGTGGCTACGACGGGATT
B16: GAAUUGU (DNA:RNA)
RNA: B1 RNA with C26A, U27A, A28U, C29U, C30G
DNA 1: CAATCTGAATTCCGGTCTCCC
DNA 2: TGGTGGCTACGACGGGATT
B17: GAACCGU (DNA:RNA)
RNA: B1 RNA with C26A, U27A, A28C, C30G
DNA 1: CAATCTGAATTCCGGTCTCCC
DNA 2: TGGTGGCTACGACGGGATT
B18: GAAUCGU (DNA:RNA)
RNA: B1 RNA with C26A, U27A, A28U, C30G
DNA 1: CAATCTGAATTCCGGTCTCCC
DNA 2: TGGTGGCTACGACGGGATT
B19: GGAUCGC (DNA:RNA)
RNA: B1 RNA with C26G, U27A, A28U, C30G, U31C
DNA 1: CAATCTGAATTCCGGTCTCCC
DNA 2: TGGTGGCTACGACGGGATT
B20: CGAAUCG (DNA:RNA)
RNA: B1 RNA with G25C, C26G, U27A, C29U, U31G
DNA 1: CAATCTGAATTCCGGTCTCCC
DNA 2: TGGTGGCTACGACGGGATT
B21: UGAACCG (DNA:RNA)
RNA: B1 RNA with G25U, C26G, U27A, U31G
DNA 1: CAATCTGAATTCCGGTCTCCC
DNA 2: TGGTGGCTACGACGGGATT
B22: UGAAUUG (DNA:RNA)
RNA: B1 RNA with G25U, C26G, U27A, C29U, C30U, U31G
DNA 1: CAATCTGAATTCCGGTCTCCC
DNA 2: TGGTGGCTACGACGGGATT
B23: GAAUCGC (DNA:RNA)
RNA: B1 RNA with C26A, U27A, A28U, C30G, U31C
DNA 1: CAATCTGAATTCCGGTCTCCC
DNA 2: TGGTGGCTACGACGGGATT
B24: UGAAUCG (DNA:RNA)
RNA: B1 RNA with G25U, C26G, U27A, C29U, U31G
DNA 1: CAATCTGAATTCCGGTCTCCC
DNA 2: TGGTGGCTACGACGGGATT
B25: CGAUCGC (DNA:RNA)
RNA: B1 RNA with G25C, C26G, U27A, A28U, C30G, U31C
DNA 1: CAATCTGAATTCCGGTCTCCC
DNA 2: TGGTGGCTACGACGGGATT
B26: GAAUCCG (DNA:RNA)
RNA: B1 RNA with C26A, U27A, A28U, U31G
DNA 1: CAATCTGAATTCCGGTCTCCC
DNA 2: TGGTGGCTACGACGGGATT
B27: GAAAUCG (DNA:RNA)
RNA: B1 RNA with C26A, U27A, C29U, U31G
DNA 1: CAATCTGAATTCCGGTCTCCC
DNA 2: TGGTGGCTACGACGGGATT

Where a chain is given by its changes, count along the chain named. In all, about 16,000 sequences were measured (“ka relative to ugcaugu”: median about 0.096, highest 2% from about 0.35 on). The full list was thinned out, with the highest values kept by preference.

In this test the target is T1, RBFOX1 RRM RbFoxmut (Fox-RRM*) (Homo sapiens, UniProt Q9NWB1 109-208, R118D;E147R;N151S;E152T).
T1 sequence: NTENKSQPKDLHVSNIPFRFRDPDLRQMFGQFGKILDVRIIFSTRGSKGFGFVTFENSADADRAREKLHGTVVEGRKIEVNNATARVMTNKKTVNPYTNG
The experiment in a line: EMSA; HiTS-Eq, 1 nM pool, 10 min; buffer printed only for the single-RNA assays: 10 mM Tris pH 7.5, 150 mM NaCl, 3.4 mM EDTA, 0.001% NP-40, 30 C. The conditions noted are these: tags: His6 N-terminal (pET28a); label: 5' 32P. The method, boiled down: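 Purified wild-type or mutant RbFox RRM at increasing concentrations was equilibrated with 1 nM of 5′-radiolabelled RNA carrying 7 randomized nucleotides for 10 min in 50 µL. Unbound RNA was separated by 8% native PAGE and sequenced. Relative association constants came from read-count changes of each RNA species compared with the control reaction, normalised to the cognate motif.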
For orientation: Mobility shift assays separate free from complexed probe on a gel.
Turning to B1, the binding signal is 0.0731 KA relative to UGCAUGU.

As to B2, the binding signal is 0.133 KA relative to UGCAUGU.

Consider B3, for which the binding signal was 0.131 KA relative to UGCAUGU.

Regarding B4, the binding signal is 0.0775 KA relative to UGCAUGU.

B5: the binding signal was 0.148 KA relative to UGCAUGU.

For B6, the binding signal is 0.0729 KA relative to UGCAUGU.

For the molecule B7, the binding signal was 0.124 KA relative to UGCAUGU.

For B8, the binding signal was 0.87 KA relative to UGCAUGU.

B9: the binding signal is 0.468 KA relative to UGCAUGU.

As for B10, the binding signal was 0.258 KA relative to UGCAUGU.

For B11, the binding signal was 0.206 KA relative to UGCAUGU.

For B12, the binding signal was 0.114 KA relative to UGCAUGU.

As for B13, the binding signal is 0.0959 KA relative to UGCAUGU.

B14: the binding signal is 0.0801 KA relative to UGCAUGU.

For B15, the binding signal is 0.106 KA relative to UGCAUGU.

As for B16, the binding signal is 0.192 KA relative to UGCAUGU.

Consider B17, for which the binding signal is 0.126 KA relative to UGCAUGU.

With B18, the binding signal was 0.576 KA relative to UGCAUGU.

Take B19: the binding signal was 0.23 KA relative to UGCAUGU.

For B20, the binding signal was 0.374 KA relative to UGCAUGU.

Consider B21, for which the binding signal is 0.0911 KA relative to UGCAUGU.

On to B22, for which the binding signal is 0.174 KA relative to UGCAUGU.

For the molecule B23, the binding signal is 0.512 KA relative to UGCAUGU.

Consider B24, for which the binding signal is 0.363 KA relative to UGCAUGU.

In the case of B25, the binding signal was 0.0736 KA relative to UGCAUGU.

As for B26, the binding signal is 0.219 KA relative to UGCAUGU.

For the molecule B27, the binding signal is 0.0585 KA relative to UGCAUGU.

The record behind these values is publication PMC9911399, “Two distinct binding modes provide the RNA-binding protein RbFox with extraordinary sequence specificity”.
